Seven sequences from paper PMC8384837, “Expanding the binding specificity for RNA recognition by a PUF domain” can be followed below.

Test in all cases: yeast three-hybrid, YBZ-1, SC-Leu-His + 0.5 mM 3-AT, 4 days
What all share (details): tags: N-Gal4 AD-HA kept; label: inside an RPR1-promoter hybrid RNA with tandem MS2 sites; ssRNA

In test [1] the target is PUM1 PUF domain R3-IWT (Homo sapiens, UniProt Q14671 828-1176, C935I;R936W;Q939T). In a few lines:
(§1)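 The interaction score is the log change in variant frequency from input to selection. Scores were computed in log2 with a pseudocount of 1 for absent variants, using Illumina sequencing of PCR-amplified repeat regions. The input came from four days on SC-Leu and the selection from four days on SC-Leu-His + 0.5 mM 3-AT. The cells were strain YBZ-1 (LexA–MS2 coat fusion, HIS3 reporter) co-expressing Pumilio-1 PUF domain libraries and matching RNA elements from a centromeric plasmid.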

The target in test [2] is PUM1 PUF domain R3-ARD (Homo sapiens, UniProt Q14671 828-1176, C935A;Q939D). In a few lines:
as §1

The target in test [3] is PUM1 PUF domain R3-DWR (Homo sapiens, UniProt Q14671 828-1176, C935D;R936W;Q939R). The procedure, abridged: as §1
PUM1 PUF domain R3-DWR, sequence (Q14671 828-1176 C935D/R936W/Q939R): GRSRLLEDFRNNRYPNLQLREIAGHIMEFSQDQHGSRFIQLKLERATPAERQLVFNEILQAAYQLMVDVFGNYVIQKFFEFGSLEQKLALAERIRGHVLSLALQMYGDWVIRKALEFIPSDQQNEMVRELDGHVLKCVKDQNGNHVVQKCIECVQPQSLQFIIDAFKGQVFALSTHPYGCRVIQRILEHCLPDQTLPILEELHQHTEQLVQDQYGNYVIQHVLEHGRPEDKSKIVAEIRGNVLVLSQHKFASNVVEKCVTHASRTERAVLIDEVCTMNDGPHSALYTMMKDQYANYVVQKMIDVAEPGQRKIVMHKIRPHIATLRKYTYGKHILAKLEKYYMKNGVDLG
Test [4] deals with PUM1 PUF domain R3-GPC (Homo sapiens, UniProt Q14671 828-1176, C935G;R936P;Q939C). In a few lines: as §1
PUM1 PUF domain R3-GPC, sequence (Q14671 828-1176 C935G/R936P/Q939C): as the sequence (Q14671 828-1176 C935D/R936W/Q939R) above, with D108G, W109P, R112C counted along it
In test [5] the target is PUM1 PUF domain R5-SGT (Homo sapiens, UniProt Q14671 828-1176, C1007S;R1008G;Q1011T). The procedure, abridged:
as §1

The target in test [6] is PUM1 PUF domain R4-GPM (Homo sapiens, UniProt Q14671 828-1176, N971G;H972P;Q975M). In a few lines: as §1
PUM1 PUF domain R4-GPM, sequence (Q14671 828-1176 N971G/H972P/Q975M): as the sequence (Q14671 828-1176 C935D/R936W/Q939R) above, with D108C, W109R, R112Q, N144G, H145P, Q148M counted along it
Test [7] concerns the target PUM1 PUF domain R5-IYH (Homo sapiens, UniProt Q14671 828-1176, C1007I;R1008Y;Q1011H). In a few lines: as §1
The target of test [8] is PUM1 PUF domain R5-RSD (Homo sapiens, UniProt Q14671 828-1176, C1007R;R1008S;Q1011D). In a few lines: as §1
PUM1 PUF domain R5-RSD, sequence (Q14671 828-1176 C1007R/R1008S/Q1011D): as the sequence (Q14671 828-1176 C935D/R936W/Q939R) above, with D108C, W109R, R112Q, C180R, R181S, Q184D counted along it
The target of test [9] is PUM1 PUF domain R5-LNL (Homo sapiens, UniProt Q14671 828-1176, C1007L;R1008N;Q1011L). The procedure, abridged:
as §1

The target in test [10] is PUM1 PUF domain R8-KHT (Homo sapiens, UniProt Q14671 828-1176, N1122K;Y1123H;Q1126T). The procedure, abridged: as §1
PUM1 PUF domain R8-KHT, sequence (Q14671 828-1176 N1122K/Y1123H/Q1126T): as the sequence (Q14671 828-1176 C935D/R936W/Q939R) above, with D108C, W109R, R112Q, N295K, Y296H, Q299T counted along it

PUM1 PUF domain R3-IWT, sequence (Q14671 828-1176 C935I/R936W/Q939T): as the sequence (Q14671 828-1176 C935D/R936W/Q939R) above, with D108I, R112T counted along it
PUM1 PUF domain R3-ARD, sequence (Q14671 828-1176 C935A/Q939D): as the sequence (Q14671 828-1176 C935D/R936W/Q939R) above, with D108A, W109R, R112D counted along it
PUM1 PUF domain R5-IYH, sequence (Q14671 828-1176 C1007I/R1008Y/Q1011H): as the sequence (Q14671 828-1176 C935D/R936W/Q939R) above, with D108C, W109R, R112Q, C180I, R181Y, Q184H counted along it
PUM1 PUF domain R5-SGT, sequence (Q14671 828-1176 C1007S/R1008G/Q1011T): as the sequence (Q14671 828-1176 C935D/R936W/Q939R) above, with D108C, W109R, R112Q, C180S, R181G, Q184T counted along it
PUM1 PUF domain R5-LNL, sequence (Q14671 828-1176 C1007L/R1008N/Q1011L): as the sequence (Q14671 828-1176 C935D/R936W/Q939R) above, with D108C, W109R, R112Q, C180L, R181N, Q184L counted along it

Take “GGCUAGAACUAGUGGAUCCCCCGGCGCCCGGCGGCUCGAGCCCGGGUAAGUGUAAGUAGUCUGCAUGCCGCCGGGCGCCAUGCCUGCAGGUCGACUCUAGAAAACAUG”: the binding signal is 3.1 log2 enrichment (interaction score) in test [1], 4.51 log2 enrichment (interaction score) in [2] and 1.12 log2 enrichment (interaction score) in test [3].
For the sequence “GGCUAGAACUAGUGGAUCCCCCGGCGCCCGGCGGCUCGAGCCCGGGUAAGUGUAAUUAGUCUGCAUGCCGCCGGGCGCCAUGCCUGCAGGUCGACUCUAGAAAACAUG”, the values for the binding signal in test [4] and in test [3] were 2.82 log2 enrichment (interaction score) and 3.53 log2 enrichment (interaction score), respectively.
For the sequence “GGCUAGAACUAGUGGAUCCCCCGGCGCCCGGCGGCUCGAGCCCGGGUAAGUGUGAAUAGUCUGCAUGCCGCCGGGCGCCAUGCCUGCAGGUCGACUCUAGAAAACAUG”, the binding signal in [5] was 2.85 log2 enrichment (interaction score).
As for “GGCUAGAACUAGUGGAUCCCCCGGCGCCCGGCGGCUCGAGCCCGGGUAAGUGUAAAUAGUCUGCAUGCCGCCGGGCGCCAUGCCUGCAGGUCGACUCUAGAAAACAUG”, the binding signal in test [4] is 2.57 log2 enrichment (interaction score); in test [6] it was 2.8 log2 enrichment (interaction score); in [7] it was 4.47 log2 enrichment (interaction score); in test [3], 0.88 log2 enrichment (interaction score).
Consider “GGCUAGAACUAGUGGAUCCCCCGGCGCCCGGCGGCUCGAGCCCGGGUAAGUGUCAAUAGUCUGCAUGCCGCCGGGCGCCAUGCCUGCAGGUCGACUCUAGAAAACAUG”, for which, in test [8], the binding signal is 2.74 log2 enrichment (interaction score).
In the case of “GGCUAGAACUAGUGGAUCCCCCGGCGCCCGGCGGCUCGAGCCCGGGUAAGUGUUAAUAGUCUGCAUGCCGCCGGGCGCCAUGCCUGCAGGUCGACUCUAGAAAACAUG”, the binding signal in test [9] was 3.35 log2 enrichment (interaction score); in [8], 2.65 log2 enrichment (interaction score).
With “GGCUAGAACUAGUGGAUCCCCCGGCGCCCGGCGGCUCGAGCCCGGGUAAGCGUAAAUAGUCUGCAUGCCGCCGGGCGCCAUGCCUGCAGGUCGACUCUAGAAAACAUG”, the binding signal in test [10] was 4.89 log2 enrichment (interaction score).
